Most compounds without a hit are left out; they make up all but 3.5% or so of the library.
Pf apPOL inh: Pf-apPOL DNA polymerase inhibition. actives 0.25% (n = 210,000). Recombinant Pf-apPOL, molecular beacon fluorescence, 1.5 h. inhibition, % at 10 µM
mHTT-CaM PPI inh: inhibitors of human mutant huntingtin-calmodulin interaction | actives 3.6% (n = 190,000) | inhibition, % at 15 µM | P42858 | AID 1671202 | AlphaScreen His-mHTT/GST-CaM binding, luminescence
Of the large screens only hits and unclear results are named; the others gave an inactive call; ! = a repeat was not active. Rule as the data show it: active = inhibition above about 50%; inactive = the rest.

Cc1ccc(S(=O)(=O)Nc2cccc3ccc(C)nc23)cc1	none
CN(C)C(=O)c1cc2c(s1)CCC(C(=O)N1CCCCC1)C2 (stereo not drawn)	none
Cc1ccccc1C1C(C#N)=C(N)OC2=C1C(=O)CCC2 (stereo not drawn)	none
Cc1ccc(C(=O)Nc2ccc(-n3c(C)nc4ccccc4c3=O)cc2)s1	none
O=C1CCCC2=C1C(c1cccs1)c1c(nc(SCc3ccccc3F)[nH]c1=O)N2 (stereo not drawn)	none
Cc1cccc(NC(=O)C2CC(=O)N(CCc3c[nH]c4ccc(Cl)cc34)C2)c1 (stereo not drawn)	mHTT-CaM PPI inh 82
CC(C)c1ccc(C(=O)NCCc2nc3ccccc3c(=O)[nH]2)cc1	none
O=C(CN1C(=O)C(c2ccccc2)=NC12CCCCC2)Nc1ccc(F)c(Cl)c1	none
COCCN1COc2ccc3c(c2C1)OC(=Cc1ccc(OC)c(OC)c1)C3=O	none
O=C(Cc1nc(-c2ccccn2)n[nH]1)Nc1ccccc1F	mHTT-CaM PPI inh 94.5
COCC(C)(O)CNC(=O)c1cn(C)nc1OC (stereo not drawn)	none
CCCn1c(C(=O)N(C)Cc2ccccc2)cc2sc(Br)cc21	none
O=C(CCc1ccccc1)NC(c1cccs1)c1cc(Cl)c2cccnc2c1O (stereo not drawn)	none
Cc1cc2c(c(=O)o1)C(c1cccs1)C(C#N)=C(N)O2 (stereo not drawn)	none (no result: Pf apPOL inh)
COc1ccc(C(/C=C2\N(C)c3ccccc3C2(C)C)C[N+](=O)[O-])cc1 (stereo not drawn)	none
CC(=O)N(C1=C(N2CCCCC2)C(=O)c2ccccc2C1=O)c1cccc(Cl)c1	mHTT-CaM PPI inh 76
Cc1sc2nc(C)n(Cc3csc(-c4ccc(Cl)cc4)n3)c(=O)c2c1C	none
Cc1ccc(-c2coc(-c3ccc(N)cc3)n2)c(C)c1	mHTT-CaM PPI inh 59
CC(=O)c1cccc(Oc2nc(C)nc3sc4c(c23)CCCC4)c1	none
Cc1ccc(C)c(NC(=O)c2cn3c(n2)CCCC3)c1	none
COc1ccccc1CCC(=O)N1CC(c2noc(-c3ccccc3)n2)C1	none
NC(=S)NN=Cc1ccc([N+](=O)[O-])s1	none (no result: mHTT-CaM PPI inh)
O=C(c1ccc2c(c1)OCO2)N1CCc2c(nc3cc(-c4ccccc4)[nH]n3c2=O)C1	none
O=C(O)CCCN1C(=O)CC(N2C(=O)C(=CC=Cc3ccccc3)SC2=S)C1=O (stereo not drawn)	mHTT-CaM PPI inh 54
Cc1cc(NC(=O)Cn2c(=O)n(-c3ccc(Cl)c(Cl)c3)c(=O)c3c(C)c(C)sc32)n[nH]1	none
COc1ccc(C(NC(=O)Cc2ccccc2)c2ccc3cccnc3c2O)cc1OC (stereo not drawn)	Pf apPOL inh 87!, mHTT-CaM PPI inh 100
CCCCC(=O)NC(c1cccs1)c1cc([N+](=O)[O-])c2cccnc2c1O (stereo not drawn)	mHTT-CaM PPI inh 96
CSCCC(C(=O)O)n1c(O)c(C2=c3cc(Br)ccc3=NC2=O)sc1=S (stereo not drawn)	mHTT-CaM PPI inh 51 (no result: Pf apPOL inh)
Cc1csc(NC(=O)c2cn(CC3CCCO3)cc3c(=O)n(-c4ccccc4)nc2-3)n1 (stereo not drawn)	none
Nc1nc(NC(=O)C(Cl)(Cl)Cl)nn1-c1ccccc1	mHTT-CaM PPI inh 85
Cc1cccc(C(=O)Nc2ccc(S(=O)(=O)Nc3cnc4ccccc4n3)cc2)c1	none
Cc1ccc(C)c(N2CCC(C(=O)Nc3cccc(Cl)c3)C2=O)c1 (stereo not drawn)	none
CCOc1cc(C(Nc2ccccn2)c2ccc3cccnc3c2O)ccc1O (stereo not drawn)	mHTT-CaM PPI inh 100
CC1=CC(C)C(CNCCN2CCNCC2)C(C)C1 (stereo not drawn)	none
O=C(Cc1nc(-c2ccccc2)n[nH]1)Nc1ccc(F)c(F)c1	none
Cc1ccc([N+](=O)[O-])c2c1NC(c1ccc(Br)cc1)C1CC=CC21 (stereo not drawn)	mHTT-CaM PPI inh 97
Cn1nc(-c2nc(C3CC3)no2)c2c1CCN(C(=O)Nc1ccc(Cl)cc1)C2	mHTT-CaM PPI inh 62.7
COc1ccc(CCNc2ncnc(N)c2[N+](=O)[O-])cc1OC	none
COc1ccc(N2C(=O)CC(NCc3cccnc3)C2=O)cc1 (stereo not drawn)	none
CC1=C(C(=O)Nc2ccc(F)cc2F)C(c2cccs2)C2=C(CC(c3ccccc3)CC2=O)N1 (stereo not drawn)	none
CCc1ccc(CN2CCc3nc(Nc4ccc(OC)cc4OC)ncc3C2)cc1	none
CCOc1ccccc1CN1CCc2nc(N3CCN(CC)CC3)ncc2C1	none
O=C(C1CCCCC1)N1CCCC(c2ccnc(Nc3cccc(F)c3)n2)C1 (stereo not drawn)	mHTT-CaM PPI inh 72.2
Cc1cc(OCc2nc(C(=O)NC(C)C)cs2)ccc1Cl	mHTT-CaM PPI inh 66
COc1ccc(C)cc1NCc1ccccc1[N+](=O)[O-]	mHTT-CaM PPI inh 77
CC12CC3CC(C1)CC(C(=O)O)(C3)C2	none
Cc1ccccc1C(=O)Nc1cccc(-c2nc3ncccc3o2)c1C	none
CCOc1ccccc1C1CC(c2ccc(Br)cc2)Nc2nc(N)nn21 (stereo not drawn)	mHTT-CaM PPI inh 99
O=c1ccc(-c2ccc(F)cc2)nn1CCc1nc(-c2ccccc2Cl)no1	none
CC(C)CC(=O)N1CCc2c(c(-c3nc(-c4cccc(F)c4)no3)nn2C)C1	none
CN(C)c1ccc(Nc2nc(-c3cccnc3)cs2)cc1	none
Cc1ccc(N2C(=O)CCS2(=O)=O)cc1S(=O)(=O)Nc1cccc2cccnc12	mHTT-CaM PPI inh 75
COCCn1cc2c3c(cccc31)CN(C(=O)c1ccc(C)cc1)CC2	mHTT-CaM PPI inh 67.8
CCOc1cccc2cc(-c3csc(NC(=O)c4ccc([N+](=O)[O-])o4)n3)oc12	none
Nc1nonc1-c1noc(-c2ccc(NC(=O)C(F)(F)F)cc2)n1	none
COc1ccccc1Nc1nc(-c2ccc(OC)c(OC)c2)cs1	none
O=C1c2ccccc2C(=O)N1c1cccc(-c2csc(=Nc3ccccc3)n2CCO)c1	none
CCc1ccccc1NC(=O)N1CC(C)Oc2ccc(C)cc21 (stereo not drawn)	none
COc1ccccc1C(=O)N1CCCC(c2ccnc(-c3cccc(F)c3)n2)C1 (stereo not drawn)	mHTT-CaM PPI inh 51.0
Cc1ccc(-n2ncc3c(=O)[nH]c(SCC(=O)O)nc32)cc1C	Pf apPOL inh 72
Cc1ccc(C)c(N2CCC(C(=O)Nc3cccc(C(F)(F)F)c3)C2=O)c1 (stereo not drawn)	mHTT-CaM PPI inh 79
COc1ccc(C2CC(O)(c3ccccc3)Oc3cc(OC)cc(OC)c32)cc1 (stereo not drawn)	mHTT-CaM PPI inh 92.4
Cc1cccc(-c2nc(C3CCN(C(=O)c4cc5ccccc5[nH]4)CC3)no2)c1	none
C=CCN1C(=O)c2oc3ccccc3c(=O)c2C1c1cc(OC)c(OC)c(OC)c1 (stereo not drawn)	none
O=C1CC(c2ccccc2)CC2=C1C(c1ccc(F)cc1)Nc1ccccc1N2 (stereo not drawn)	none
Cc1ccc(Cl)cc1NC(=O)CC(NCc1ccccn1)C(=O)O (stereo not drawn)	mHTT-CaM PPI inh 100
C=CCOc1ccccc1/C=C(\C#N)c1nc2ccccc2[nH]1	none
CN(C)CCCN1C(=O)C(=O)C(=C(O)c2ccc(S(=O)(=O)N(C)C)cc2)C1c1ccncc1 (stereo not drawn)	none
Cc1sc2nc(C)n(Cc3ccc(C(F)(F)F)cc3)c(=O)c2c1C	mHTT-CaM PPI inh 88
COCCn1cc2c3c(cccc31)CN(C(=O)c1cc(F)cc(F)c1)CC2	none
CCOc1ccc(-n2nc(C(=O)Nc3cc(Cl)ccc3OC)c3ccccc3c2=O)cc1	none
Cc1oc(C2CCN(C(=O)c3ccc(Cl)cc3)CC2)nc1C(=O)N1CCCCC1	none
CC1C(=O)N(Cc2cn(CCC3OCCO3)nn2)CCS(=O)(=O)N1Cc1ccc(-c2ccccc2)cc1 (stereo not drawn)	mHTT-CaM PPI inh 74
COc1ccc(C2=NN(CN3C(=O)C(=O)c4ccccc43)C(c3cccc([N+](=O)[O-])c3)C2)cc1 (stereo not drawn)	mHTT-CaM PPI inh 96
COc1ccc(C2CC(c3cc(OC)ccc3OC)n3ncnc3N2)cc1 (stereo not drawn)	none
COc1ccc(C2/C=C\CN(C(=O)C3CCCCC3)CC(=O)N2Cc2ccc(F)cc2)cc1 (stereo not drawn)	none
CCC(Sc1nc2ccccc2o1)C(=O)Nc1ccc(Cl)cn1 (stereo not drawn)	none

Screening results (PubChem)
